Measurements from PubChem BioAssay (NCATS).
Inconclusive results are not listed. Calls of active or inactive are those of the source. Calls come from the whole dose curve; as a rule, active = well fitted curve in the direction sought with a large enough effect; inconclusive = small, poorly fitted or top-dose-only effect, or another doubt; inactive = no such curve, though single readings can be large; an effect the other way counts as inactive or inconclusive.

Assays:
[1] = biological target: Calcium and integrin-binding protein 1 (Homo sapiens) (UniProt Q99828); test: Primary qHTS for Identification of Calcium Integrin Binding Protein 1 (CIB1) Competitor (AID 1508620);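 note: GST tagged CIB1 binding a fluorescein labelled alphaIIb integrin peptide tracer; top concentration of the series differs between compounds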
Sequence of Calcium and integrin-binding protein 1 (Homo sapiens) (Q99828 whole entry, looked up): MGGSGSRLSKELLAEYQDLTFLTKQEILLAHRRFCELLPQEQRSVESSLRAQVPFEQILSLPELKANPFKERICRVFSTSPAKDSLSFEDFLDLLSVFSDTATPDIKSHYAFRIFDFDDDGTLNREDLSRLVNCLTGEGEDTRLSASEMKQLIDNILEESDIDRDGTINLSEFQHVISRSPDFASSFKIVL
Summary of the method: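 Fluorescence polarization competition: CIB1-GST (1 uM final) preincubated with compound 15 min at room temperature, then FITC-labeled alphaIIb peptide (100 nM final) added for another 15 min. Polarization read at Ex 480/Em 540.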

[2] = Primary qHTS for inhibitors of nuclear receptor binding SET domain protein 2 (NSD2) in an isogenic RCH-ACV NSD2 p.E1099K mutant (9B) (AID 1645876); note: nearly all actives have a fitted effect of over 70% in size
[3] = Primary qHTS for inhibitors of nuclear receptor binding SET domain protein 2 (NSD2) in an RCH-ACV wild type WT cells (2C) (AID 1645877); note: nearly all actives have a fitted effect of over 70% in size
% is set by controls: 0 for no effect and ±100 for the full control effect.

Nc1ccc(-n2nc(C(F)(F)F)cc2C(F)(F)F)cc1
inactive: Potency [1] | Potency [2] | Potency [3]

CC[C@H]1OC(=O)[C@H](C)C(=O)[C@H](C)[C@@H](OC2O[C@H](C)C[C@H](N(C)C)[C@H]2O)[C@@H](C)C[C@@H](C)C(=O)/C=C/[C@]1(C)O (stereo partly drawn)
inactive: Potency [1] | Potency [2] | Potency [3]

CC(=O)/C=C/[C@H]1[C@](C)(O)[C@@H](O)[C@H](O)C2C(C)(C)CCC[C@@]21C (stereo partly drawn)
inactive: Potency [1] | Potency [2] | Potency [3]

CC(=O)O[C@@]1(C)[C@@H]2CC(=C(C)C)C(=O)C[C@@]2(C)CC[C@H]1OC(=O)C1(C)OC1C (stereo partly drawn)
inactive: Potency [1] | Potency [2] | Potency [3]

CC(NC(=O)c1ccccc1N)C(=O)O (stereo not drawn)
inactive: Potency [1] | Potency [2] | Potency [3]

CC1CCC2(C(=O)OC3OC(CO)C(O)C(O)C3O)CCC3(C)C(=CCC4C5(C)CCC(O)C(C)(CO)C5CCC43C)C2C1(C)O (stereo not drawn)
inactive: Potency [1] | Potency [2] | Potency [3]

C[C@@H]1O[C@@H](O[C@H]2[C@H](O)[C@@H](O)[C@H](OC(=O)[C@]34CCC(C)(C)C[C@H]3C3=CCC5[C@@]6(C)CC[C@H](O[C@@H]7O[C@H](C(=O)O)[C@@H](O)[C@H](O)[C@H]7O)C(C)(C)C6CC[C@@]5(C)[C@]3(C)CC4)O[C@@H]2CO)[C@H](O)[C@H](O)[C@H]1O (stereo partly drawn)
inactive: Potency [1] | activity change, negative = viability loss [2] -5.91% [at 9.23 µM] | activity change, negative = cell killing [3] -1.6% [at 9.23 µM]

COc1cc(O)c2c(c1)C1(OC2=O)C(C)=CC(=O)C1O (stereo not drawn)
inactive: Potency [1] | Potency [2] | Potency [3]

CC(=O)OCC1OC(O[C@H]2CC[C@@]3(C)C(CC[C@]4(C)C3CC=C3[C@@H]5CC(C)(C)CC[C@]5(C(=O)O)CC[C@]34C)[C@]2(C)CO)C(O)C(O)C1OC1OC(C)C(O)C(OC2OCC(O)C(O)C2O)C1O (stereo partly drawn)
inactive: Potency [1] | activity change, negative = viability loss [2] -15.5% [at 9.23 µM] | activity change, negative = cell killing [3] -24% [at 9.23 µM]

COc1cc(O)cc(C)c1C(=O)O[C@H]1[C@@H](O)[C@@H](n2ccc(=O)[nH]c2=O)O[C@@H]1CO
inactive: Potency [1] | Potency [2] | Potency [3]

CC1(C)C2CC[C@]3(C)C(C(=O)C=C4[C@H]5C[C@@](C)(C(=O)O)CC[C@]5(C)CC[C@]43C)[C@@]2(C)CC[C@@H]1O (stereo partly drawn)
inactive: Potency [1] | Potency [2] | Potency [3]

C/C(=C\CCC(C)(C)O)CCO[C@@H]1O[C@H](CO[C@@H]2O[C@@H](C)[C@H](O)[C@@H](O)[C@H]2O)[C@@H](O)[C@H](O)[C@H]1O
inactive: Potency [1] | Potency [2] | Potency [3]

C[C@@H]1O[C@@H](O[C@H]2[C@@H]3C=CO[C@@H](O[C@@H]4O[C@H](CO)[C@@H](O)[C@H](O)[C@H]4O)[C@@H]3[C@@]3(CO)O[C@@H]23)[C@H](O)[C@H](OC(=O)/C=C/c2ccc(O)cc2)[C@H]1OC(=O)/C=C/c1ccc(O)cc1
inactive: Potency [1] | Potency [2] | Potency [3]

CC/C=C\CC1C(CC(=O)O)CCC1OC1OC(CO)C(O)C(O)C1O (stereo not drawn)
inactive: Potency [1] | Potency [2] | Potency [3]

C[C@H]1CC[C@H]2[C@@H](C=C[C@@](C)(O)[C@]2(C)C(=O)CCO)C1
inactive: Potency [1] | Potency [2] | Potency [3]

C/C(=C\CCC1(C)C2CC3C(C2)C31C)C(=O)O (stereo not drawn)
inactive: Potency [1] | Potency [2] | Potency [3]

C=C1C(O)C(O)C2(CC3C(C)=CCC4C(C)(C(=O)O)CCCC34C)OC2C1O (stereo not drawn)
inactive: Potency [1] | Potency [2] | Potency [3]

C=C1CC2C3(C)C=CC(=O)OC(C)(C)C3CC(OC(C)=O)C2(C)C2C(=O)OC(C)C(=O)C12C (stereo not drawn)
inactive: Potency [1] | Potency [2] | Potency [3]

COC(=O)c1ccccc1O[C@@H]1O[C@H](CO[C@@H]2OC[C@@H](O)[C@H](O)[C@H]2O)[C@@H](O)[C@H](O)[C@H]1O
inactive: Potency [1] | Potency [2] | Potency [3]

C=CC(C)(C)C12Nc3c(ccc4c3OC(C)(C)C=C4)C1(O)CC1C(=O)N3CCCC3C(=O)N12 (stereo not drawn)
inactive: Potency [1] | Potency [2] | Potency [3]

CC(C)C1CCC(C(=O)N[C@@H](Cc2ccccc2)C(=O)O)CC1 (stereo partly drawn)
inactive: Potency [1] | Potency [2] | Potency [3]

O=C(/C=C/c1ccc(O)c(O)c1)O[C@H]1[C@@H]2C=CO[C@@H](O[C@@H]3O[C@H](CO)[C@@H](O)[C@H](O)[C@H]3O)[C@@H]2[C@@]2(CO)O[C@@H]12
inactive: Potency [1] | Potency [2] | Potency [3]

COc1cc2c(cc1O)CC(O)(CO)C(CO)C2c1ccc(OC2OC(CO)C(O)C(O)C2O)c(OC)c1 (stereo not drawn)
inactive: Potency [1] | Potency [2] | Potency [3]

CC1CC(=O)[C@]2(O)C(C(=O)OCCc3ccc(O)cc3)=CO[C@@H](O[C@@H]3O[C@H](CO)[C@@H](O)[C@H](O)[C@H]3O)[C@H]12 (stereo partly drawn)
inactive: Potency [1] | Potency [2] | Potency [3]

COc1ccc(O[C@@H]2O[C@H](CO)[C@@H](O)[C@H](O)[C@H]2O)cc1OC
inactive: Potency [1] | Potency [2] | Potency [3]

C[C@@H]1[C@H](O)[C@@H]2OC(=O)C3=C2[C@H](CCC3)[C@@]12C[C@@H](c1ccoc1)OC2=O
inactive: Potency [1] | Potency [2] | Potency [3]

C=C1CCC2(OC1)OC1CC3C4CC=C5CC(O)CC(O[C@@H]6OC[C@H](OC(=O)C(O)C(C)CC)[C@H](O)[C@H]6O[C@@H]6O[C@@H](C)[C@H](O)[C@@H](O)[C@H]6O)C5(C)C4CCC3(C)C1C2C (stereo partly drawn)
inactive: Potency [1] | activity change, negative = viability loss [2] -3.21% [at 9.23 µM] | activity change, negative = cell killing [3] -9.66% [at 9.23 µM]

COc1ccc(C2OCC3C(c4cc(OC)c5c(c4)OCO5)OCC23)cc1OC (stereo not drawn)
inactive: Potency [1] | Potency [2] | Potency [3]

COC(=O)C1=CO[C@@H](O[C@@H]2O[C@H](CO)[C@@H](O)[C@H](O)[C@H]2O)[C@@H]2[C@@H](CO)[C@@H](O)C(O)[C@H]12 (stereo partly drawn)
inactive: Potency [1] | Potency [2] | Potency [3]

C[C@@H]1CC[C@]2(C(=O)O[C@@H]3O[C@H](CO[C@@H]4O[C@H](CO)[C@@H](O)[C@H](O)[C@H]4O)[C@@H](O)[C@H](O)[C@H]3O)CC[C@]3(C)C(=CCC4[C@@]5(C)CC[C@H](O)[C@](C)(C(=O)O)C5CC[C@]43C)[C@@H]2[C@]1(C)O (stereo partly drawn)
inactive: Potency [1] | activity change, negative = viability loss [2] -2.63% [at 9.23 µM] | activity change, negative = cell killing [3] -8.35% [at 9.23 µM]

COC(=O)C1=COC(O[C@@H]2O[C@H](CO)[C@@H](O)[C@H](O)[C@H]2O)C2C(C)C(=O)CC12 (stereo partly drawn)
inactive: Potency [1] | Potency [2] | Potency [3]

COC(=O)C1=CO[C@@H](O[C@@H]2O[C@H](CO)[C@@H](O)[C@H](O)[C@H]2O)[C@H]2[C@@H]1C=C[C@]21C=C([C@H](C)OC(=O)/C=C/c2ccc(O[C@@H]3O[C@H](CO)[C@@H](O)[C@H](O)[C@H]3O)cc2)C(=O)O1
inactive: Potency [1] | Potency [2] | Potency [3]

CC(C)(O)c1ccc2c(c1)C(=O)C[C@H]1[C@](C)(C(=O)O)CCC[C@]21C
inactive: Potency [1] | Potency [2] | Potency [3]

O=C1NC(=O)/C(=C/c2cccc(C(F)(F)F)c2)S1
inactive: Potency [1] | Potency [2] | Potency [3]

O=C(O)Cc1cn([C@@H]2O[C@H](CO)[C@@H](O)[C@H](O)[C@H]2O[C@@H]2O[C@H](CO)[C@@H](O)[C@H](O)[C@H]2O)c2ccccc12
inactive: Potency [1] | Potency [2] | Potency [3]

CC1(C)CC[C@]2(C(=O)O[C@@H]3O[C@H](CO)[C@@H](O)[C@H](O)[C@H]3O)CC[C@]3(C)C(=CCC4[C@@]5(C)C[C@H](O)[C@H](O[C@@H]6O[C@H](C(=O)O)[C@@H](O)[C@H](O)[C@H]6O)[C@@](C)(CO)C5CC[C@]43C)C2C1 (stereo partly drawn)
inactive: activity change, negative = inhibition [1] 0.901% [at 12.4 µM] | activity change, negative = viability loss [2] -12.9% [at 9.23 µM] | activity change, negative = cell killing [3] -7.01% [at 9.23 µM]

CC(CC(C)O[C@@H]1O[C@H](CO)[C@@H](O)[C@H](O)[C@H]1O)OC(=O)/C=C/c1ccc(O)cc1 (stereo partly drawn)
inactive: Potency [1] | Potency [2] | Potency [3]

C[C@@H]1C[C@@H](O)[C@@]23CO[C@]2(CO)CCC[C@@H]3[C@@]12C[C@@H](c1ccoc1)OC2=O
inactive: Potency [1] | Potency [2] | Potency [3]

CSCC1OC(n2cnc3c(=O)[nH]cnc32)C(O)C1O (stereo not drawn)
inactive: Potency [1] | Potency [2] | Potency [3]

CC(=O)OC[C@@]12C(=O)C[C@@H](C)[C@]3(C[C@@H](c4ccoc4)OC3=O)[C@H]1CC[C@H](OC(C)=O)[C@]21CO1
inactive: Potency [1] | Potency [2] | Potency [3]

COc1cc(/C=C/C(=O)OCC2OC(OC3(CO)OC(CO)C(O)C3O)C(O)C(O)C2O)ccc1O (stereo not drawn)
inactive: Potency [1] | Potency [2] | Potency [3]

C=C(CCO[C@@H]1O[C@H](CO)[C@@H](O)[C@H](O)[C@H]1O)C(=O)O
inactive: Potency [1] | Potency [2] | Potency [3]

C[C@@]1(O)[C@H](O)[C@@H](CO)O[C@H]1n1cnc2c(=O)[nH]c(N)nc21
inactive: Potency [1] | Potency [2] | Potency [3]

COc1cc(CO)ccc1O[C@@H]1O[C@H](CO)[C@@H](O)[C@H](O)[C@H]1O
inactive: Potency [1] | Potency [2] | Potency [3]

COc1ccc(CCC(=O)O)c(O[C@@H]2O[C@H](CO)[C@@H](O)[C@H](O)[C@H]2O)c1
inactive: Potency [1] | Potency [2] | Potency [3]

CC1OC(OC2C(OC3C(O[C@H]4CC[C@@]5(C)C(CC[C@]6(C)C5CC=C5C7CC(C)(C)CC(O)[C@]7(C)CC[C@]56C)C4(C)C)OC(C(=O)O)C(O)C3O)OCC(O)C2O)C(O)C(O)C1O (stereo partly drawn)
inactive: Potency [1] | outcome [2] inactive [at 9.23 µM] | activity change, negative = cell killing [3] 4.8% [at 9.23 µM]

COC(=O)C[C@@H]1C(C(=O)O)=CO[C@@H](O[C@@H]2O[C@H](CO)[C@@H](O)[C@H](O)[C@H]2O)/C1=C\COC(=O)/C=C/c1ccc(O)c(OC)c1
inactive: Potency [1] | Potency [2] | Potency [3]

CN1CCN(C(=O)c2cc3cc(Cl)ccc3[nH]2)CC1
inactive: Potency [1] | Potency [2] | Potency [3]

COc1cc(C(C)=O)ccc1O[C@@H]1O[C@H](CO[C@@H]2OC[C@@H](O)[C@H](O)[C@H]2O)[C@@H](O)[C@H](O)[C@H]1O
inactive: Potency [1] | Potency [2] | Potency [3]

C/C=C(\C)C(=O)OCC1OC(OCC2OC(OC3(CO)OC(CO)C(O)C3O)C(O)C(O)C2O)C(O)C(O)C1O (stereo not drawn)
inactive: Potency [1] | Potency [2] | Potency [3]

COc1ccc2c(c1)N1C(=O)C[C@@]34C=CC[N@+]5([O-])CC[C@H]2[C@H](CC3)[C@@]145
inactive: Potency [1] | Potency [2] | Potency [3]
